# “And” between values parts separate entries of the source, which are not always exact repeats. Equal entries are not always repeated. Inconclusive results are not listed. A call without a number means that no potency is given here. The source made the active and inactive calls. Unless noted, calls follow the shape of the dose curve; as a rule, active = well fitted curve in the direction sought with a large enough effect; inconclusive = small, poorly fitted or top-dose-only effect, or another doubt; inactive = no such curve, though single readings can be large; an effect the other way counts as inactive or inconclusive.
# How the values were obtained:
# [1] = target: Thyroid hormone receptor beta (Homo sapiens) (UniProt P10828); experiment: qHTS assay for small molecule agonists of thyroid hormone receptor beta signaling (AID 588545; calls by dose curve)
# How it was run: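 TR-UAS-bla GripTite HEK 293 cells (2500/well, medium with 2% charcoal/dextran FBS) were treated in agonist mode for 18 h at 37 C, titrated. Beta-lactamase was read by CCF4 ratio after 2 h; normalized to 10 nM T3 (100%) and DMSO, Hill-fitted for EC50 and efficacy.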
# [2] = target: Thyroid hormone receptor beta (Homo sapiens) (UniProt P10828); experiment: qHTS assay for small molecule antagonists of thyroid hormone receptor beta signaling (AID 588547; active = well fitted inhibition curve with a large enough effect in the signal ratio, with a control signal flat, not every such curve was filed as active; the % refers to the signal ratio;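 also: cells stimulated with 0.4 nM T3 agonist during compound exposure; series mostly up to about 77 µM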); conditions: TR-UAS-bla HEK293, beta-lactamase ratio, antagonist mode, 18 h
# How it was run: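 TR-UAS-bla GripTite HEK293 cells in 2% charcoal/dextran FBS medium; compounds 0.59 nM to 92 uM with T3 at 0.4nM final, 18 h at 37 C. Beta-lactamase read by CCF4 fluorescence (460/530 nm); Hill fits gave IC50 and efficacy.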
# [3] = target: Voltage-gated inwardly rectifying potassium channel KCNH2 (Homo sapiens) (UniProt Q12809); experiment: qHTS Assay for Small Molecule Inhibitors of the Human hERG Channel Activity (AID 588834);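 also: lower thallium flux fluorescence means stronger hERG block; nearly all actives have a fitted effect of over 50% in size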; also: potency is read from the fitted curve at half-maximal effect
# How it was run: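 Blockade is seen as reduced FluxOR thallium-flux fluorescence in U2OS cells expressing hERG from a BacMam construct, in Opti-MEM with 2% FCS. Concentration-response data fitted to the Hill equation for AC50.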
# [4] = target: Luciferin 4-monooxygenase (Photinus pyralis) (UniProt P08659); experiment: Biochemical firefly luciferase enzyme assay for NPC (AID 624030); also: nearly all actives have a fitted effect of over 70% in size; also: potency is read from the fitted curve at half-maximal effect
# How it was run: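 Purified P. pyralis luciferase at 10 nM in 50 mM Tris Acetate (final), luminescence read within 5 minutes of enzyme addition to compounds. Activity normalised to PTC124 versus DMSO; concentration-response curves classed by r2, magnitude and activity.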
# [5] = S16 Schwann cell viability assay (CellTiter-Glo assay) (AID 624031);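 also: native untransfected S16 rat Schwann cells; cellular ATP luminescence as a viability measure; series mostly up to about 58 µM; nearly all actives have a fitted effect of over 70% in size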
# How it was run: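 Concentration-effect curves come from CellTiter-Glo luminescence of S16 rat Schwann cells after 24 h compound exposure. Each reading was normalized to DMSO wells (0%) and wells without cells, and curves were ranked by r2 and response magnitude.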
# [6] = target: Glutaminase kidney isoform, mitochondrial (Homo sapiens) (UniProt O94925); experiment: qHTS for Inhibitors of Glutaminase (GLS): LOPAC Validation (AID 624146); also: nearly all actives have a fitted effect of over 60% in size; also: potency is read from the fitted curve at half-maximal effect
# How it was run: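 hKGA in 45 mM KH2PO4 (pH 8.2), 0.02% Tween-20 with compound, then 1mM L-Glutamine (stock as added) plus glutamate oxidase/HRP/Amplex red coupling mix. Fluorescence read initially and after 30 min at RT; signal change reflects glutamate formation.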
# [7] = qHTS assay for small molecule antagonists of retinoid X receptor alpha signaling (AID 588546; active = well fitted inhibition curve with a large enough effect in the signal ratio, with a control signal flat, not every such curve was filed as active; the % refers to the signal ratio;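 also: cells stimulated with 9-cis-retinoic acid as agonist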); conditions: HEK293T RXRa-UAS-bla, beta-lactamase ratio, antagonist mode; measured here: W530 green channel, cytotoxicity proxy
# How it was run: (§1)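 Beta-lactamase reporter inhibition, read as CCF4 fluorescence ratio (ex 405, em 460/530 nm) after 2 h at RT. HEK293T UAS-bla cells, 2500/well, were stimulated with 9-cis-RA at 500 or 100 nM final alongside test compound for 18 h at 37 C.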
# [8] = target: Retinoic acid receptor RXR-alpha (Homo sapiens) (UniProt P19793); experiment: as above; conditions: HEK293T RXRa-UAS-bla, beta-lactamase ratio, antagonist mode
# How it was run: as §1
# [9] = S16 Schwann cell PMP22 intronic element beta-lactamase assay (AID 624044; calls by dose curve; also: nearly all actives have a fitted effect of over 15% in size; also: potency is read from the fitted curve at half-maximal effect)
# How it was run: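 Rat S16 Schwann cells with beta-Lac driven by a PMP22 intronic element, compound-treated 24 h at 37 °C. LiveBLAzer FRET B/G read: 460 nm normalized to potassium clavulanate vs DMSO; 535 nm FRET as viability; concentration-effect curves classified.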
# Thyroid hormone receptor beta (Homo sapiens), sequence (P10828 whole entry, looked up): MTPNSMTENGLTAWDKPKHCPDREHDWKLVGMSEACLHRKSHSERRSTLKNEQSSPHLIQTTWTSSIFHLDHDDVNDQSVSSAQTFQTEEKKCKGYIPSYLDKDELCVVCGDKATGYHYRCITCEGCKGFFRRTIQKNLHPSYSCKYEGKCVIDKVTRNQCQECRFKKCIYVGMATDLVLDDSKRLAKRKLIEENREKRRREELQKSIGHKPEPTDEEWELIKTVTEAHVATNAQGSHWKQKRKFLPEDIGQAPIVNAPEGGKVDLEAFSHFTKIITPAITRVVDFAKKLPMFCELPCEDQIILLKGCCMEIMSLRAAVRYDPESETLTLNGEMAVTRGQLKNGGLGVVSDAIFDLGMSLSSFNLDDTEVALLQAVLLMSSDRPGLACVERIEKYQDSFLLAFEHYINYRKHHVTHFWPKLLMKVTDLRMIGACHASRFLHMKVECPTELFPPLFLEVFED
# Retinoic acid receptor RXR-alpha (Homo sapiens), sequence (P19793 whole entry, looked up): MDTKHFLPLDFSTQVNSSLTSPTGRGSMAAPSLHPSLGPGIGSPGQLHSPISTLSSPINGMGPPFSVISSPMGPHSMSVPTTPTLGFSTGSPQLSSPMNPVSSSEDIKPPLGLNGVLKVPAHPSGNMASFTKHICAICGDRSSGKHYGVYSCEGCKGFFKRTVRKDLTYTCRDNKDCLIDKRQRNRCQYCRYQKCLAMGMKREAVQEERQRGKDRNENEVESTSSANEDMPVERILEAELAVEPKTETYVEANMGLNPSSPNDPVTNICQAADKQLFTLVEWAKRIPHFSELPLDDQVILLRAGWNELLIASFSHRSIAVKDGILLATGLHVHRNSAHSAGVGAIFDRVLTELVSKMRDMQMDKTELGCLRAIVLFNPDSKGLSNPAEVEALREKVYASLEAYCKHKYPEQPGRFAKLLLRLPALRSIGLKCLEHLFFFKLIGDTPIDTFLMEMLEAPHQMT
# Luciferin 4-monooxygenase (Photinus pyralis), sequence (P08659 whole entry, looked up): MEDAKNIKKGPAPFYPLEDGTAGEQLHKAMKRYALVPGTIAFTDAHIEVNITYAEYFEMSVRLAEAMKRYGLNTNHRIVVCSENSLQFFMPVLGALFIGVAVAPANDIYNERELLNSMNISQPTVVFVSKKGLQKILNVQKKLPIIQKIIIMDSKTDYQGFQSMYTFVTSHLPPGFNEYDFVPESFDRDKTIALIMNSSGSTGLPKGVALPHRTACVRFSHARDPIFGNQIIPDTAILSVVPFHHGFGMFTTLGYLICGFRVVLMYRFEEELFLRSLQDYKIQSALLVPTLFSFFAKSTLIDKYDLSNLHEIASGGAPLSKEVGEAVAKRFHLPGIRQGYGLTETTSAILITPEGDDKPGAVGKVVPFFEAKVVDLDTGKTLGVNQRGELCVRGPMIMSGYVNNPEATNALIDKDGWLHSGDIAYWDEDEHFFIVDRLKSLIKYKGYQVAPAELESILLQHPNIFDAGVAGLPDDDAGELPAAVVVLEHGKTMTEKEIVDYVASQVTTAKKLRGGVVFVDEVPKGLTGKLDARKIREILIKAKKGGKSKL
# Voltage-gated inwardly rectifying potassium channel KCNH2 (Homo sapiens), sequence (Q12809 whole entry, looked up): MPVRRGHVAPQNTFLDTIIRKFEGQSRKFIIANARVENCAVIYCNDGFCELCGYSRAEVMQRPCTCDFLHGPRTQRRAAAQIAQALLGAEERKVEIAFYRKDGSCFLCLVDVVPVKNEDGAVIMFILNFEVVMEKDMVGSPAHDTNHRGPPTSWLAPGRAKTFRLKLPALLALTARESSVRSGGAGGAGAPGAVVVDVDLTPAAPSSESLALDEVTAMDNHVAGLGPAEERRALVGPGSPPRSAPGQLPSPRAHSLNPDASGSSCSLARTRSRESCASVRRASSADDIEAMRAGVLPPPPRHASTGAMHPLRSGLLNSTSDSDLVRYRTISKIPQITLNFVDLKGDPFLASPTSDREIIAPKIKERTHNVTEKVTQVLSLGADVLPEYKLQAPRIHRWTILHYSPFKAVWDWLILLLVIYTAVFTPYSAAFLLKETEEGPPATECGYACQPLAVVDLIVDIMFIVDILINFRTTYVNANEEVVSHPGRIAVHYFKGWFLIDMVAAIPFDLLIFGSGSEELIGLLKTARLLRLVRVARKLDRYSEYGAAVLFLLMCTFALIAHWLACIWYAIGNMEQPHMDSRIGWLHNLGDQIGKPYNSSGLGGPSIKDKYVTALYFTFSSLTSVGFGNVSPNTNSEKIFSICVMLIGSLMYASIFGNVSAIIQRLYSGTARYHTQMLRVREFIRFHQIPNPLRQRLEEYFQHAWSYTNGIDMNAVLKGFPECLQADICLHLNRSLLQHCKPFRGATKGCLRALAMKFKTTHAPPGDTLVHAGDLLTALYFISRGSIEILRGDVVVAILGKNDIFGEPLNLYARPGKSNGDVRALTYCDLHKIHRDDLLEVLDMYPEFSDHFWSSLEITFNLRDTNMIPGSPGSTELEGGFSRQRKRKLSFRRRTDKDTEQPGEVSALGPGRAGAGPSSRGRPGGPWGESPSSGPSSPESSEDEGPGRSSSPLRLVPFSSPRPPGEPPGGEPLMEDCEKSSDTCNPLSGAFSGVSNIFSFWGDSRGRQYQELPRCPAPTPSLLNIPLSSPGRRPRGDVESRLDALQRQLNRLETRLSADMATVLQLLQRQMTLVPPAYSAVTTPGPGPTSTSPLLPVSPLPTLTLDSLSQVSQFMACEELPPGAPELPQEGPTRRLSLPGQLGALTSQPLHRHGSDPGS
# Glutaminase kidney isoform, mitochondrial (Homo sapiens), sequence (O94925 whole entry, looked up, canonical isoform): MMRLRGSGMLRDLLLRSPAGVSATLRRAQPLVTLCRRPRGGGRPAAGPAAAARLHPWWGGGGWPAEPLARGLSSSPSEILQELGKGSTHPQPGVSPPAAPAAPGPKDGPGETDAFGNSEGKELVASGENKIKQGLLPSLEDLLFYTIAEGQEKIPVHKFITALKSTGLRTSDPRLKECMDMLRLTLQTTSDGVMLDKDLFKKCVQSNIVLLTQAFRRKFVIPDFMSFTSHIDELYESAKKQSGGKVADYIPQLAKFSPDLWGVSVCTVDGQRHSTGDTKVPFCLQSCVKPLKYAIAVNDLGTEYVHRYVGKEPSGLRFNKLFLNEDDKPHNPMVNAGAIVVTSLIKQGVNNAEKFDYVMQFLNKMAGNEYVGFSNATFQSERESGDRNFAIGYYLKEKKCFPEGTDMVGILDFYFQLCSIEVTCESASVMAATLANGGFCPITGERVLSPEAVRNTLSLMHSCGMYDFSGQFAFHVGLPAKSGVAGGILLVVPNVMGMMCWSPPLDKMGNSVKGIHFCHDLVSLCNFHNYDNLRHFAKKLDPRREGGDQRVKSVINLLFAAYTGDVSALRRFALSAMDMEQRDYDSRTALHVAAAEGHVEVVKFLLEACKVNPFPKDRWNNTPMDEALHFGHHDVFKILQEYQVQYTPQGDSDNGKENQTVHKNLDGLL
Compound,outcome [1],activity change % (negative = inhibition) [2],Potency [3],Potency [4],Potency [5],Potency [6],max response [7],max response [8],Potency [9]
CC(=O)O[C@]1(C(C)=O)CC[C@H]2[C@@H]3C=C(Cl)C4=CC(=O)[C@@H]5C[C@@H]5[C@]4(C)[C@H]3CC[C@@]21C,inactive,13.7% (inactive) and 12.8% (inactive),inactive,inactive,inactive,inactive,,,
O=c1c(-c2ccc(O)cc2)coc2cc(O)ccc12,inactive,20.4% (inactive),inactive,,,inactive,2.28% and 13.9%,8.82% (inactive) and -46% (inactive),
O=c1cc(-c2ccc(O)cc2)oc2cc(O)cc(O)c12,inactive,-28.1% (inactive),inactive,,,inactive,,,
CN(C)CCC(c1ccccc1)c1ccccn1 (stereo not given),inactive,-6.32% (inactive),,inactive,inactive,inactive,-6.63%,-4.45% (inactive),
CC[C@]1(O)C[C@@H]2CN(CCc3c([nH]c4ccccc34)[C@@](C(=O)OC)(c3cc4c(cc3OC)N(C)[C@H]3[C@@](O)(C(=O)OC)[C@H](OC(C)=O)[C@]5(CC)C=CCN6CC[C@]43[C@@H]65)C2)C1,,,inactive,,,,,,
CC(C(=O)O)c1ccc(-c2ccccc2)c(F)c1 (stereo not given),,,inactive,,,,,,
Clc1ccc(Cn2c(CN3CCCC3)nc3ccccc32)cc1,,,1.41 µM (active) and 3.98 µM (active),inactive,inactive,inactive,,,inactive
CC1=C(/C=C/C(C)=C/C=C/C(C)=C/C(=O)Nc2ccc(O)cc2)C(C)(C)CCC1,,,inactive,inactive,inactive,12.6 µM (active),,,11.2 µM (active)
O=C(O)c1cc(-c2ccccc2)nc2ccccc12,inactive,5.82% (inactive),inactive,18.6 µM (active),inactive,,9.45%,-7.59% (inactive),
O=C(O)Cc1cccc2ccccc12,,9.53% (inactive) and -11.8% (inactive),inactive,inactive,inactive,,4.01% and -7.8%,3.25% (inactive) and 2.98% (inactive),
O=C(O)c1cc(O)c2c(c1)C(=O)c1cccc(O)c1C2=O,inactive,,inactive,,,,,,
O=c1c(O)c(-c2ccc(O)cc2)oc2cc(O)cc(O)c12,inactive,0.335% (inactive) and 4.17% (inactive),,,,,,,
CCCCC1C(=O)N(c2ccccc2)N(c2ccccc2)C1=O,inactive,6.78% (inactive),inactive,inactive,inactive,inactive,1.64% and -10.6%,0.963% (inactive) and -0.138% (inactive),
O=C1NC(=O)C(c2ccccc2)(c2ccccc2)N1,inactive,-1.15% (inactive) and 6.61% (inactive),inactive,inactive,inactive,inactive,-8.37% and -14.2% and -3.37%,15.9% (inactive) and 2.5% (inactive) and -5.42% (inactive),
OC[C@@H](O)[C@H](O)[C@H](O)[C@@H](O)CO,,,inactive,,,,,,
C[C@@H](O)[C@H]1C(=O)N2C(C(=O)O)=C(S[C@@H]3CN[C@H](C(=O)N(C)C)C3)[C@H](C)[C@H]12,,,inactive,inactive,inactive,,,,
CC(=O)c1ccc(S(=O)(=O)NC(=O)NC2CCCCC2)cc1,inactive,-3.97% (inactive) and -18% (inactive),inactive,inactive,inactive,inactive,-6.48% and 24.9%,-4.66% (inactive) and -24.2% (inactive),
CC(=O)N[C@@H](CS)C(=O)O,inactive,-10.2% (inactive),inactive,inactive,inactive,inactive,-5.69%,2.12% (inactive),
O=C1NCC2(CCN(CCc3ccccc3)CC2)O1,,,inactive,inactive,inactive,,,,inactive
CCOC(=O)O[C@]1(C(=O)OCCl)CC[C@@H]2[C@H]3CCC4=CC(=O)C=C[C@]4(C)[C@@H]3[C@@H](O)C[C@@]21C,,,inactive,inactive,inactive,,,,inactive
Cc1cnc(C(=O)O)c[n+]1[O-],,,inactive,inactive,inactive,,,,
CC1(C)O[C@H]2C[C@@H]3[C@H]4CCC5=CC(=O)C=C[C@]5(C)[C@@]4(F)[C@@H](O)C[C@]3(C)[C@]2(C(=O)CO)O1,,,inactive,inactive,inactive,,,,inactive
